The values that follow come from PubChem BioAssay (NCI).

Test systems include HCT-15 colon; HT29 colon; SNB-75 CNS; SNB-19 CNS; U251 CNS; PC-3 prostate; SK-MEL-5 melanoma; UACC-62 melanoma; LOX IMVI melanoma; SK-MEL-28 melanoma; SK-MEL-2 melanoma; EKVX NSCLC; SN12C renal; UO-31 renal; TK-10 renal; ACHN renal; CAKI-1 renal; A498 renal; CCRF-CEM leukemia; MOLT-4 leukemia.
Assay in all cases: NCI-60 one-dose screen, 48 h (100 = growth as untreated, 0 = no growth, -100 = all killed)
Conditions in all cases: 10 µM unless noted

About 83,000 compounds went through this panel and 20% of them were active in at least one assay; those are over-represented in the sample as a whole.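 Assay: single dose, 48 h. Readout: percent growth (0 = no net growth; negative = cell death). Active: <10.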 Unmarked numbers belong to inactive results. Active and inactive are the calls of the source.

With `CC[C@H](Nc1nc(N)nc(C)c1C#N)c1nc2cccc(NCCCCCC(=O)NO)c2c(=O)n1-c1ccccc1`, the growth in the test with HCT-15 colon was 78.7%; with HT29 colon, 79.2%; in the test on SNB-75 CNS it was 5.55% (active); with SNB-19 CNS it was 71%; in the test with U251 CNS, 61.3%; in the test with PC-3 prostate it was 45.1%. In addition, the growth in the test on SK-MEL-5 melanoma is 49.7%; in the test with UACC-62 melanoma, 15.7%; in the test with LOX IMVI melanoma it was 66.5%; in the test with SK-MEL-28 melanoma, 45.8%; with SK-MEL-2 melanoma, 76.1%; in the test on EKVX NSCLC, 75%. The growth in the test on SN12C renal was 46.3%; in the test on UO-31 renal it was 30.1%; in the test on TK-10 renal it was 33.2%; in the test on ACHN renal it was 51.9%; with CAKI-1 renal, 35.9%; in the test with A498 renal, -29.5% (active). The growth was 43.3% with CCRF-CEM leukemia and 30.7% in the test on MOLT-4 leukemia.

Consider `CCCCn1sc(=O)n(Cc2ccc(CNC(=O)OCc3ccc4c(Cl)cc(Cl)c(O)c4n3)cc2)c1=O`, for which the growth in the test with HCT-15 colon was 19%; with HT29 colon it was 101%; in the test with SNB-75 CNS, 81.1%; with SNB-19 CNS it was 52.5%; in the test on U251 CNS it was 41.1%; in the test on PC-3 prostate it was 58.5%. Further, the growth is 59.5% in the test on SK-MEL-5 melanoma; 47.9% in the test on UACC-62 melanoma; 46% in the test with LOX IMVI melanoma; 69.2% in the test on SK-MEL-28 melanoma; 85.6% in the test on SK-MEL-2 melanoma; 86.7% in the test with EKVX NSCLC. Moreover, the growth was 57.6% in the test on SN12C renal; 18.3% in the test with UO-31 renal; 78% in the test on TK-10 renal; 30.8% in the test with ACHN renal; 54.6% in the test with CAKI-1 renal; 91% in the test with A498 renal. Besides, the growth with CCRF-CEM leukemia was 32%; in the test with MOLT-4 leukemia it was 33.5%.

Take `CN1CCCc2cc(/C=C3/SC(=S)N(CCc4ccc(O)cc4)C3=O)ccc21`: the growth in the test on HCT-15 colon was 56.7%; in the test on HT29 colon, 86.3%; in the test on SNB-75 CNS, 74.1%; in the test with SNB-19 CNS it was 92.9%; in the test on U251 CNS it was 94.4%; in the test with PC-3 prostate, 67.5%. In addition, the growth with SK-MEL-5 melanoma was 92%; with UACC-62 melanoma it was 71.9%; in the test with LOX IMVI melanoma it was 77.3%; with SK-MEL-28 melanoma, 88.5%; with SK-MEL-2 melanoma, 98%; in the test on EKVX NSCLC, 93.7%. Besides, the growth is 77.3% in the test on SN12C renal; 52.4% in the test with UO-31 renal; 114% in the test with TK-10 renal; 87.3% with ACHN renal; 58.8% in the test with CAKI-1 renal; 73.5% in the test on A498 renal. The growth in the test on CCRF-CEM leukemia was 14.8%; in the test with MOLT-4 leukemia, 51%.

Regarding `C(/C=C/c1ccccc1)=Nc1ccc(CCc2ccc(N=C/C=C/c3ccccc3)cc2)cc1`, the growth in the test with HCT-15 colon was 15.9%; in the test on HT29 colon, 36.4%; in the test on SNB-75 CNS it was 116%; in the test on SNB-19 CNS, 88.1%; with U251 CNS, 75%; with PC-3 prostate, 71.7%. In addition, the growth with SK-MEL-5 melanoma was 96.6%; in the test on UACC-62 melanoma, 73.6%; in the test on LOX IMVI melanoma it was 73.1%; with SK-MEL-28 melanoma it was 109%; with SK-MEL-2 melanoma it was 41.5%; with EKVX NSCLC it was 121%. The growth with SN12C renal is 92.7%; in the test with UO-31 renal it was 86.4%; in the test with TK-10 renal, 93.8%; in the test with ACHN renal it was 6.67% (active); in the test on CAKI-1 renal, 41.7%; in the test with A498 renal, 109%. Also, the growth was 95.3% in the test on CCRF-CEM leukemia and 78.2% in the test on MOLT-4 leukemia.

As to `CCN(CC)CCOc1ccc(Nc2ncc3cc(-c4ccc(O)cc4)c(=O)n(C)c3n2)cc1`, the growth in the test on HCT-15 colon is 19.7%; in the test on HT29 colon it was 14.8%; in the test on SNB-75 CNS, 27.7%; in the test on SNB-19 CNS, 62.4%; with U251 CNS it was 53.9%; in the test with PC-3 prostate, -49.3% (active). Moreover, the growth in the test on SK-MEL-5 melanoma was 92.9%; with UACC-62 melanoma it was 93.3%; with LOX IMVI melanoma, -11.7% (active); with SK-MEL-28 melanoma, 55.7%; in the test with SK-MEL-2 melanoma, 97.7%; in the test on EKVX NSCLC, 74%. The growth was 39.9% in the test with SN12C renal; 10.5% in the test with UO-31 renal; 81.2% with TK-10 renal; 26% in the test with ACHN renal; 26.4% in the test on CAKI-1 renal; 69.4% with A498 renal. The growth in the test with CCRF-CEM leukemia is -8.41% (active); in the test with MOLT-4 leukemia, 5.99% (active).

With `O=C(CCCCNC(=O)c1cc(=O)c(O)co1)Nc1ccccc1`, the growth in the test with HCT-15 colon is 49%; with HT29 colon it was 98.2%; in the test on SNB-75 CNS, 84.9%; in the test with SNB-19 CNS, 102%; in the test on U251 CNS it was 92.8%; in the test on PC-3 prostate, 95.9%. The growth in the test with SK-MEL-5 melanoma is 98.6%; with UACC-62 melanoma, 90.1%; in the test on LOX IMVI melanoma it was 45.3%; in the test on SK-MEL-28 melanoma, 103%; with SK-MEL-2 melanoma it was 98.8%; in the test on EKVX NSCLC, 95.6%. In addition, the growth with SN12C renal is 88.4%; in the test on UO-31 renal, 76.4%; with TK-10 renal, 98.3%; in the test with ACHN renal it was 31.5%; with CAKI-1 renal, 94.3%; in the test with A498 renal it was 98.2%. Besides, the results for the growth in the test on CCRF-CEM leukemia and in the test on MOLT-4 leukemia were 6.26% (active) and 20.3%, respectively.

With `COc1ccc(C(c2cc(OC)c(OC)c(OC)c2)N2CCCC2)cc1` (stereo not given), the growth in the test with HCT-15 colon is 52.7%; in the test with HT29 colon, 40.6%; in the test with SNB-75 CNS it was 84.1%; with SNB-19 CNS, 90.5%; with U251 CNS, 77.8%; with PC-3 prostate it was 63.9%. The growth in the test on SK-MEL-5 melanoma is 65.2%; with UACC-62 melanoma, 57.4%; in the test with LOX IMVI melanoma it was 73%; in the test on SK-MEL-28 melanoma, 80.1%; in the test with SK-MEL-2 melanoma, 55.7%; in the test with EKVX NSCLC, 87.8%. The growth is 108% in the test with SN12C renal; 75.1% with UO-31 renal; 88.3% with TK-10 renal; 103% in the test on ACHN renal; 77.5% with CAKI-1 renal; 31.2% with A498 renal. Besides, the results for the growth in the test with CCRF-CEM leukemia and in the test on MOLT-4 leukemia were 71.2% and 78.1%, respectively.
